Data as given in PubChem BioAssay (NCATS).
Records with an inconclusive call do not appear. A call without a number means that no potency is given here. Unmarked numbers belong to inactive results. Activity calls are given as the source filed them. Calls come from the whole dose curve; as a rule, active = well fitted inhibition curve with a large enough effect; inconclusive = small, poorly fitted or top-dose-only effect; inactive = flat fitted curve, though single readings scatter.

Legend:
Experiment in all cases: qHTS profiling for inhibitors of Plasmodium falciparum proliferation (AID 504749); note: nearly all actives have a fitted effect of over 60% in size
Settings in all cases: P. falciparum in erythrocytes, SYBR Green DNA, 72 h; series mostly up to 28.7 µM
[1] = test system: CP203
Method in brief: (§1)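 Three-day growth assay of blood-stage parasites in erythrocytes (0.3% parasitemia, 2.5% hematocrit) at 37 C, 5% CO2, quantified by SYBR Green DNA staining after overnight detergent lysis.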

[2] = test system: CP211
Method in brief: as §1

[3] = test system: CP215
Method in brief: as §1

[4] = test system: CP217
Method in brief: as §1

[5] = test system: CP237
Method in brief: as §1

[6] = test system: CP238
Method in brief: as §1

[7] = test system: CP247
Method in brief: as §1

[8] = test system: CP250
Method in brief: as §1

[9] = test system: CP252
Method in brief: as §1

[10] = test system: CP256
Method in brief: as §1

[11] = test system: CP260
Method in brief: as §1

[12] = test system: CP262
Method in brief: as §1

[13] = test system: CP265
Method in brief: as §1

[14] = test system: CP266
Method in brief: as §1

[15] = test system: CP268
Method in brief: as §1

[16] = test system: CP269
Method in brief: as §1

[17] = test system: CP286
Method in brief: as §1

[18] = test system: CP291
Method in brief: as §1

[19] = test system: CP297
Method in brief: as §1

[20] = test system: CP305
Method in brief: as §1
Potency is the fitted concentration of half-maximal effect.

Compound | Potency [1] | Potency [2] | Potency [3] | Potency [4] | Potency [5] | Potency [6] | Potency [7] | Potency [8] | Potency [9] | Potency [10] | Potency [11] | Potency [12] | Potency [13] | outcome [14] | Potency [15] | Potency [16] | Potency [17] | Potency [18] | Potency [19] | Potency [20]
NC(=O)CS(=O)C(c1ccccc1)c1ccccc1 (stereo unspecified) | inactive | inactive | inactive | inactive | inactive | inactive | inactive | inactive | inactive | inactive | inactive | inactive | inactive | inactive | inactive | inactive | inactive | inactive | inactive | inactive
CN1C[C@H](C(=O)N[C@]2(C)O[C@@]3(O)[C@@H]4CCCN4C(=O)[C@H](Cc4ccccc4)N3C2=O)C=C2c3cccc4[nH]cc(c34)C[C@H]21 | 4.26 µM (active) | 15.1 µM (active) | 5.36 µM (active) | 1.41 µM (active) | 224 nM (active) | 1.41 µM (active) | 3.55 µM (active) | 3.16 µM (active) | 1 µM (active) | 4.47 µM (active) | 282 nM (active) | 9.53 µM (active) | 631 nM (active) |  | 6.75 µM (active) | 4.26 µM (active) | 891 nM (active) | 9.53 µM (active) | 3.38 µM (active) | 6.75 µM (active)
Oc1ccc(Cl)cc1 | inactive | inactive | inactive | inactive | inactive | inactive | inactive | inactive | inactive | inactive | inactive | inactive | inactive | inactive | inactive | inactive | inactive | inactive | inactive | inactive
O=c1oc2ccccc2c(O)c1Cc1c(O)c2ccccc2oc1=O | inactive | inactive | inactive | inactive | inactive | inactive | inactive | inactive | inactive | inactive | inactive | inactive | inactive | inactive | inactive | inactive | inactive | inactive | inactive | inactive
Nc1ccc([As](=O)(O)O)cc1 | inactive | inactive | inactive | inactive | inactive | inactive | inactive | inactive | inactive | inactive | inactive | inactive | inactive | inactive | inactive | inactive | inactive | inactive | inactive | inactive
CCOC(=O)CC(SP(=S)(OC)OC)C(=O)OCC (stereo unspecified) | inactive | inactive | inactive | inactive | inactive | inactive | inactive | inactive | inactive | inactive | inactive | inactive | inactive |  | inactive | inactive | inactive | inactive | inactive | inactive
O=c1[nH]oc2c1CCNC2 | inactive | inactive | inactive | inactive | inactive | inactive | inactive | inactive | inactive | inactive | inactive | inactive | inactive | inactive | inactive | inactive | inactive | inactive | inactive | inactive
CN1C(=O)CCS(=O)(=O)C1c1ccc(Cl)cc1 (stereo unspecified) | inactive | inactive | inactive | inactive | inactive | inactive | inactive | inactive | inactive | inactive | inactive | inactive | inactive | inactive | inactive | inactive | inactive | inactive | inactive | inactive
NNc1ccccc1 | inactive | inactive | inactive | inactive | inactive | inactive | inactive | inactive | inactive | inactive | inactive | inactive | inactive | inactive | inactive | inactive | inactive |  | inactive | inactive
CN1C(=O)CC(=O)N(c2ccccc2)c2cc(Cl)ccc21 | inactive | inactive | inactive | inactive | inactive | inactive | inactive | inactive | inactive | inactive | inactive | inactive | inactive | inactive | inactive | inactive | inactive | inactive | inactive | inactive
Clc1cccc(SC2CCNCC2)n1 | inactive | inactive | inactive | inactive | inactive | inactive | inactive | inactive | inactive | inactive | inactive | inactive | inactive | inactive | inactive | inactive | inactive |  | inactive | inactive
O=C1CN=C(c2ccccc2)c2cc([N+](=O)[O-])ccc2N1 | inactive | inactive | inactive | inactive | inactive | inactive | inactive | inactive | inactive | inactive | inactive | inactive | inactive | inactive | inactive | inactive | inactive | inactive | inactive | inactive
